Laboratory results taken from the supplement of paper PMC11732987, “Enantioselective OTUD7B fragment discovery through chemoproteomics screening and high-throughput optimisation” (Communications Chemistry, 2025).

Columns and labels:
Assay in all cases: log2 ratio of Biotin-Ahx-Ub-VS probe labelling (fragment/DMSO); higher = less target engagement (more negative = stronger competition), active = hit call of the paper (q ≤ 0.05, log2 ratio ≤ -1)
Details in all cases: compound concentration: 200 uM; treatment time: 3 h
[1] = target: USP34 (UniProt Q70CQ2)
In short: (§1)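 Labelled DUBs from HEK293T lysate were NeutrAvidin-enriched, digested with LysC and trypsin, and run by diaPASEF LC-MS/MS. Before that, each 495 µg sample in Tris/CHAPS/IGEPAL buffer with protease inhibitors was treated in triplicate with fragment at 200 µM or vehicle for 3 h, then with Biotin-Ahx-Ub-VS at 0.5 µM final for 1 h. Values are average log2 ratios of fragment over vehicle by unpaired t-test, based on global-median-normalised Spectronaut label-free quantities from proteins with ≥2 unique peptides.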

[2] = target: T1, USP36 (UniProt Q9P275)
T1 sequence (whole entry): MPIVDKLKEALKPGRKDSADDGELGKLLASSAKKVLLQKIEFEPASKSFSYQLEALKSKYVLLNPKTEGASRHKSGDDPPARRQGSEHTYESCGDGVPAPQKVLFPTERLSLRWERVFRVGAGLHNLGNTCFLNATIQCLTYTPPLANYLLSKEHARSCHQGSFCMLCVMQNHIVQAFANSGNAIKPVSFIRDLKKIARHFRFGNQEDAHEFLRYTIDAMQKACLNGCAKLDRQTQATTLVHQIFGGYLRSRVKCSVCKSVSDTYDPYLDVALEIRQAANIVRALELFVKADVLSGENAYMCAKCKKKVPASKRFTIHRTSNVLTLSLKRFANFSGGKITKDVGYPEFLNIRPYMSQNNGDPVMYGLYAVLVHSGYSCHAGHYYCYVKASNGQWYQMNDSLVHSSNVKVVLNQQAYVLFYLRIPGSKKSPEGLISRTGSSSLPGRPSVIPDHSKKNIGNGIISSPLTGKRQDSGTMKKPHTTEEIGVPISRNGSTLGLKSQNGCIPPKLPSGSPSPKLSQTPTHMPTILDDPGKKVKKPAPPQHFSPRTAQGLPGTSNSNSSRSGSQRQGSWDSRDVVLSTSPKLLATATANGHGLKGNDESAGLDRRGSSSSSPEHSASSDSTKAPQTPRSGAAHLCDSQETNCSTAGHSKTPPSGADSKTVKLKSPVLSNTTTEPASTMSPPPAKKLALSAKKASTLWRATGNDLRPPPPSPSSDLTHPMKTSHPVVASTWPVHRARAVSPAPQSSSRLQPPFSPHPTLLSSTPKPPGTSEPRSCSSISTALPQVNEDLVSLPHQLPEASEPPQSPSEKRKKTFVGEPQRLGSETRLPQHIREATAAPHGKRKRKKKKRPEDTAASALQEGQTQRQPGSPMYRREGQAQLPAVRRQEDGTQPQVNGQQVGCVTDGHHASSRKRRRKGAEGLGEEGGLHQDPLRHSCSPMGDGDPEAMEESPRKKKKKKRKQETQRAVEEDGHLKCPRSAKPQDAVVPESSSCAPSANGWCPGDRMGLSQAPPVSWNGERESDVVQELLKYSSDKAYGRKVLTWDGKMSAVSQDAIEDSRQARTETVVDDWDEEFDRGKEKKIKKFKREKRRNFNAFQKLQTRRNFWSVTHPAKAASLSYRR
In short: as §1

[3] = target: T2, USP38 (UniProt Q8NB14)
T2 sequence (whole entry): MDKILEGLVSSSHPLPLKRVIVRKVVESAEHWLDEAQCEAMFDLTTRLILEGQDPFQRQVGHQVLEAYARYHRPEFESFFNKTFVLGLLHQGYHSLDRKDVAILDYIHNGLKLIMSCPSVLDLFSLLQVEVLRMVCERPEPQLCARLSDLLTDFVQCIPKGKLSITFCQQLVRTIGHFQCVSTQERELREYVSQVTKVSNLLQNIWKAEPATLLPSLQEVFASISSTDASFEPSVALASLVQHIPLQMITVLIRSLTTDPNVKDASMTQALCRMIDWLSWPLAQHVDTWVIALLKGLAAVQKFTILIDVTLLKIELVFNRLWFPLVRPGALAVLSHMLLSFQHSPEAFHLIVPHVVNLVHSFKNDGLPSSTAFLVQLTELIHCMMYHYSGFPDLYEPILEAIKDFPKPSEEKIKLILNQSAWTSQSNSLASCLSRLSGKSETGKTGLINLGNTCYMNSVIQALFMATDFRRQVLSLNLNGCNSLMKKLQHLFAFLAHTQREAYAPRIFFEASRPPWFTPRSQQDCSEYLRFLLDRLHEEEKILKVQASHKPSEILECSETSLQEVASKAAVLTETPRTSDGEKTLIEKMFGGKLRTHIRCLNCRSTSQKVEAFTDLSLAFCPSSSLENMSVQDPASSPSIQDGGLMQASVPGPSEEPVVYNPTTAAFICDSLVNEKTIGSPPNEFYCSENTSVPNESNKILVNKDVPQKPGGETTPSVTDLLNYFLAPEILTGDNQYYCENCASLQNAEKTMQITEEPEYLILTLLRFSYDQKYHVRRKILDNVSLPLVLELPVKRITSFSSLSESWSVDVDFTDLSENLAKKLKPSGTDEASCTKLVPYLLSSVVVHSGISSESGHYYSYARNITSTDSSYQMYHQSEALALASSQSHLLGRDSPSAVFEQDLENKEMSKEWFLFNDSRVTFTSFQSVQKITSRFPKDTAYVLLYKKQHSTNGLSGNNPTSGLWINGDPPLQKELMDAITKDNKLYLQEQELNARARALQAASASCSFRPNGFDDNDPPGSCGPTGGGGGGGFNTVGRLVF
In short: as §1

[4] = target: T3, USP39 (UniProt Q53GS9)
T3 sequence (whole entry): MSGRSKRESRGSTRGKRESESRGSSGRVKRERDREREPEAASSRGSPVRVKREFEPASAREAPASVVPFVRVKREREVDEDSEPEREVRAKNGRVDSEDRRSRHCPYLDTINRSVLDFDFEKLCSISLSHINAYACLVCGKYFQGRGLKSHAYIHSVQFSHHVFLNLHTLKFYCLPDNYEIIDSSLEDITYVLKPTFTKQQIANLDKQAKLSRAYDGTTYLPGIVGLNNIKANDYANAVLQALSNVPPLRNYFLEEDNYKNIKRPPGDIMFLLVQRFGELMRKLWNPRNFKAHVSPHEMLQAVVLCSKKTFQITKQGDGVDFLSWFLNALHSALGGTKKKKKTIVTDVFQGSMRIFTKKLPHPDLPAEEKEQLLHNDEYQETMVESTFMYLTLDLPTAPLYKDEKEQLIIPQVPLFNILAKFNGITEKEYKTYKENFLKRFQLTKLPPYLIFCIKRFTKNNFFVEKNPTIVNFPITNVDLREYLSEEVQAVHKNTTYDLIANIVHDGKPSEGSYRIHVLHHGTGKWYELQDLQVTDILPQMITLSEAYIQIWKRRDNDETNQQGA
In short: as §1

[5] = target: T4, USP4 (UniProt Q13107)
T4 sequence (whole entry): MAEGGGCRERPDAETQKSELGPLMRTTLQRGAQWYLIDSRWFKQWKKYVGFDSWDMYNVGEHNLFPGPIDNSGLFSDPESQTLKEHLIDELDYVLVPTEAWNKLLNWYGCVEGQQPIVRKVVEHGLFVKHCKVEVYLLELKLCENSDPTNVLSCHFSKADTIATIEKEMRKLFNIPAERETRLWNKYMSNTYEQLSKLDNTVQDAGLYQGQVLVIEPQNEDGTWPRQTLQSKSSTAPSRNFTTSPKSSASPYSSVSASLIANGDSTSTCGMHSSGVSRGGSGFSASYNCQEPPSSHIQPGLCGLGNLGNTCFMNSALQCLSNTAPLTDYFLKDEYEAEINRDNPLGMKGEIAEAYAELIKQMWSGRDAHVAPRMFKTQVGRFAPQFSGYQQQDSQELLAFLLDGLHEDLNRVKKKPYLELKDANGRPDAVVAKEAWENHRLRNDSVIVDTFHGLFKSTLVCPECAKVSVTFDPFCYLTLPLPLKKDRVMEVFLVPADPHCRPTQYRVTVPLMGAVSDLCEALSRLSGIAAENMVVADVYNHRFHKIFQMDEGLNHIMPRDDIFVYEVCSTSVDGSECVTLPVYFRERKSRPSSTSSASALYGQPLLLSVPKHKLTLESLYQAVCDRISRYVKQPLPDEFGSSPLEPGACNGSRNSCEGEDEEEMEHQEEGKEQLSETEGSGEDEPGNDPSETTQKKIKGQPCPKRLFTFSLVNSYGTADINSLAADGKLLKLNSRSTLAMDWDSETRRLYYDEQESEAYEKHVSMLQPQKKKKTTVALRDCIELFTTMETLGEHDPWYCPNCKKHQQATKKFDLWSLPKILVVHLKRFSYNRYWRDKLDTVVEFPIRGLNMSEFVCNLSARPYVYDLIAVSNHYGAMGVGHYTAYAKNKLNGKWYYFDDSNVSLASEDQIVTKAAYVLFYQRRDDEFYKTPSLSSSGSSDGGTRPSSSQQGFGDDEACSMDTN
In short: as §1

Measured: log2 ratio of Biotin-Ahx-Ub-VS probe labelling

Sequence of USP34 (Q70CQ2 whole entry, the tested form may be a part): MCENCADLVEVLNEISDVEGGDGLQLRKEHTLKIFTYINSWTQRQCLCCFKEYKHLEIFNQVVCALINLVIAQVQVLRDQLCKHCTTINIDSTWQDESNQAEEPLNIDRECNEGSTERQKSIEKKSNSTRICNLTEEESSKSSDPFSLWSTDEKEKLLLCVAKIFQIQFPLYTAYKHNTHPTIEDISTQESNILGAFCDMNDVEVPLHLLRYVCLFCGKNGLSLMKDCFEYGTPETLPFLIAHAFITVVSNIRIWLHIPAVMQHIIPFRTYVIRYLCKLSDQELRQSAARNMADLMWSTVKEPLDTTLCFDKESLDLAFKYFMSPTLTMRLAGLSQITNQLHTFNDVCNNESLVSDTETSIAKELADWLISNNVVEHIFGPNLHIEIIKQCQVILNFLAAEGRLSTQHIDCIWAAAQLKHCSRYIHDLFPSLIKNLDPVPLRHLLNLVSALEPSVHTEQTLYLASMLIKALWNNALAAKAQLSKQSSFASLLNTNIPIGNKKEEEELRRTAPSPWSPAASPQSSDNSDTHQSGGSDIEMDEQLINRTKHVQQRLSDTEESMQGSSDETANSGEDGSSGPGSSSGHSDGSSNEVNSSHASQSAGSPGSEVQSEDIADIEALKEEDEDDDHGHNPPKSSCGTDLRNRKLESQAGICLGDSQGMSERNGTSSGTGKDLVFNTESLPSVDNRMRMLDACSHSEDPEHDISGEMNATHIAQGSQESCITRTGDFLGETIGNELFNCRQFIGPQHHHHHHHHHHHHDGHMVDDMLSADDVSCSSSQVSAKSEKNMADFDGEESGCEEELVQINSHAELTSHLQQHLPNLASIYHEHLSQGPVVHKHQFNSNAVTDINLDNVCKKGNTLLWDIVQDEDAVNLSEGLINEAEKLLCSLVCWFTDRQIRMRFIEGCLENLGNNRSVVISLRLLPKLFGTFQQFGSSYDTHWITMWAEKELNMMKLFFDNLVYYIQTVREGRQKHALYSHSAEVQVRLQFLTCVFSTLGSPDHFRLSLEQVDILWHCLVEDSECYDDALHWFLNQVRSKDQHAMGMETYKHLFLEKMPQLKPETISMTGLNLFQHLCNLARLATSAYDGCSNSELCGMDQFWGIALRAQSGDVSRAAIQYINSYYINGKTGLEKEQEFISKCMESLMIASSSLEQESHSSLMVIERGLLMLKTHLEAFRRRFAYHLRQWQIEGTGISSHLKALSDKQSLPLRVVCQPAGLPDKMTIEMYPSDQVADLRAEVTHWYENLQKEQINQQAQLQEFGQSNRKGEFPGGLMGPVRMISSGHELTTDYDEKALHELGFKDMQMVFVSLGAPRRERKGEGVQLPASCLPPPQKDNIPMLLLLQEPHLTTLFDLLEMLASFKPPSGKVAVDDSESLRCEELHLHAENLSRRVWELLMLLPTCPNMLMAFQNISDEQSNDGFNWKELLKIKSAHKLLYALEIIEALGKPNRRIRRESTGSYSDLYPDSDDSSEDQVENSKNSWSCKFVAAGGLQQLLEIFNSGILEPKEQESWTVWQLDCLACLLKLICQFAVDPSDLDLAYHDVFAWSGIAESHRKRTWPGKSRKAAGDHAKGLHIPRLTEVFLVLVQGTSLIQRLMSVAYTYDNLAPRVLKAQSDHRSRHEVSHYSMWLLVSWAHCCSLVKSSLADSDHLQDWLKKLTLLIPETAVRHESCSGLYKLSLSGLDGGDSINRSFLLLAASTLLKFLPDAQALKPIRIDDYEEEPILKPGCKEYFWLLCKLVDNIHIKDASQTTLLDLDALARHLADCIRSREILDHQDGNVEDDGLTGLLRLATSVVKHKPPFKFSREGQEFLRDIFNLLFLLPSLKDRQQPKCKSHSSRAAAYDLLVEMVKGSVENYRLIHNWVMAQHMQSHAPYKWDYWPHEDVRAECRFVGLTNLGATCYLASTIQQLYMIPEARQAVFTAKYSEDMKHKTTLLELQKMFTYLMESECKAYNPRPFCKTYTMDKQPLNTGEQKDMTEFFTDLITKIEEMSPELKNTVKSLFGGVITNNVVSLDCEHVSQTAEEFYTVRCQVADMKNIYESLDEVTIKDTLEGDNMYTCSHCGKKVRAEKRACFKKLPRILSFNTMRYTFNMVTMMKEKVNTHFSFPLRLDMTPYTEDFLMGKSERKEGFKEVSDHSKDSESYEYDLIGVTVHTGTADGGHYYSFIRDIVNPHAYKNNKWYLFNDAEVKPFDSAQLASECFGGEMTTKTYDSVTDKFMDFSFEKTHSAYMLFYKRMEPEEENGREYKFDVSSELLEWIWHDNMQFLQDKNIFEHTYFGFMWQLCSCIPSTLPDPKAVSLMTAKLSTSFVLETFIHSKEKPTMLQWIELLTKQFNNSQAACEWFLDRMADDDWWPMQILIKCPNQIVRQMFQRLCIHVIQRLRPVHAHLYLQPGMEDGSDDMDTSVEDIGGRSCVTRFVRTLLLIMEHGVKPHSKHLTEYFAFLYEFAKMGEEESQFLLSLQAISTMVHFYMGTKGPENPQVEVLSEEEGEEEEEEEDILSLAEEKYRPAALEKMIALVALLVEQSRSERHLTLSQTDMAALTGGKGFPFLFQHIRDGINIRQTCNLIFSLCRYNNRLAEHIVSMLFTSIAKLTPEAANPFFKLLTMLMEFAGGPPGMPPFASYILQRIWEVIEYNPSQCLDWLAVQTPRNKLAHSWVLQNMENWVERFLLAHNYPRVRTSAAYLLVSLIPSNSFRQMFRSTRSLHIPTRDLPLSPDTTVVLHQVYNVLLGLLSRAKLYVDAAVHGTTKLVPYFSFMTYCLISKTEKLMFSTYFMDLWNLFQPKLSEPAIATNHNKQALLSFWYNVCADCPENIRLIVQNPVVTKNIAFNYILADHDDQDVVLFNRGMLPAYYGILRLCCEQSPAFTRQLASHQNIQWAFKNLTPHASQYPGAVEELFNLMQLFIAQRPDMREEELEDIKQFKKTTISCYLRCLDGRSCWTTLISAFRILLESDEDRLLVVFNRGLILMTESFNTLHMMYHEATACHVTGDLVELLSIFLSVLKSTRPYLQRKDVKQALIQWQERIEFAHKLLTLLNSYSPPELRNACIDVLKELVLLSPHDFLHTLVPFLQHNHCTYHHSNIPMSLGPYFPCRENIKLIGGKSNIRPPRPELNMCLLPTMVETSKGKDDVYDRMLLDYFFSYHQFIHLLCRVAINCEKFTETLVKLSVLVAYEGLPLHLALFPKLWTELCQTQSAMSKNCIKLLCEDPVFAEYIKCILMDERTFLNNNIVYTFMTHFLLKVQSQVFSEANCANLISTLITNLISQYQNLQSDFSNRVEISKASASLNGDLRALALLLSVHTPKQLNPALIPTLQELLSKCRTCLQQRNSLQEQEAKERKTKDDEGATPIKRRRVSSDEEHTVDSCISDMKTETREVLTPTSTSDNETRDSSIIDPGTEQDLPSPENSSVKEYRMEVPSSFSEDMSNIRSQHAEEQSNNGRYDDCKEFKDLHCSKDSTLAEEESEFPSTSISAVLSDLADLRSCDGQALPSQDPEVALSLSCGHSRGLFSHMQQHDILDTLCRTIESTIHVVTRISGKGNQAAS

Cc1ccc(C)c(NC(=O)CCl)c1
inactive: [1] -0.458 | [2] -0.1 | [3] -0.159 | [4] 0.199 | [5] -0.443
